Screening results deposited in PubChem BioAssay by National Center for Advancing Translational Sciences (NCATS).
Only some compounds are listed: those with a hit (about 1.4% of all), similar ones and a draw of the others.
FBPA Giardia inh – blocks Giardia fructose-bisphosphate aldolase activity | AID 2451 | Potency, µM (doses to about 59.6 µM), inactives show at the top dose activity, negative = inhibition, most hits filed as inhibitors | purified Giardia FBPA | 290,000 tested, 0.71% active | A8B2U2; further: on the % scale 0 is the no-effect control and ±100 the full control effect; nearly all actives have a fitted effect of over 55% in size
Target sequence (A8B2U2 whole entry, looked up): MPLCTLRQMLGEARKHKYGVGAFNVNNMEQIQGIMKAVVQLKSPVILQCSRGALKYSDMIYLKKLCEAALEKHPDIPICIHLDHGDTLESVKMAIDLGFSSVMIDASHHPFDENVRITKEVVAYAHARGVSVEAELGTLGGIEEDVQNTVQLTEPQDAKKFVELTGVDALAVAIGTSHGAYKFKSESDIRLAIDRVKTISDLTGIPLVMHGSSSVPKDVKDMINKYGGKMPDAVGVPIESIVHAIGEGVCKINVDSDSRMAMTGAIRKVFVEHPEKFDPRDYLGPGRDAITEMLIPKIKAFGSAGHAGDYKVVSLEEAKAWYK
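40 nM FBPA preincubated 10 min at RT with compound (up to 57.5 uM final), then substrate plus GAPDH/TPI/NAD/arsenate coupling and diaphorase/resazurin added. Fluorescence read after 20 min at RT, 525/598 nm.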
AmpC no deterg – inhibitors of E. coli AmpC beta-lactamase without detergent; Potency, µM (top dose mostly 57.1 µM), without a hit: at the highest dose activity change, negative = inhibition, hits mostly inhibitors; AID 485341; 330,000 tested, 0.52% active; AmpC nitrocefin hydrolysis, absorbance 480 nm, 0.0001% Triton;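 further: plate controls were no compound for no effect and no enzyme for full effect; nearly all actives have a fitted effect of over 20% in size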
Target sequence (P00811 whole entry, looked up): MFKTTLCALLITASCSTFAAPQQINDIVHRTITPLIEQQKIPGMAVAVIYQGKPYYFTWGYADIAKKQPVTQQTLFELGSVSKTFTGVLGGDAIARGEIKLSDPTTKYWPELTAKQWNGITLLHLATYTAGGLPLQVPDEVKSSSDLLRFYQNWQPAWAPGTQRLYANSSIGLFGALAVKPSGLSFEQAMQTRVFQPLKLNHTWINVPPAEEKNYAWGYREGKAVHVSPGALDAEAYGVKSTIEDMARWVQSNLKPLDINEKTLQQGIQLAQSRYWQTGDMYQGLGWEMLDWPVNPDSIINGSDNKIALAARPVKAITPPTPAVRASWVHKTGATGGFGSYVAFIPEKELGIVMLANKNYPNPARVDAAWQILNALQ
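AmpC (5.3 nM in the dispensed reagent) in 20 mM phosphate pH 7.0 with 0.01% (detergent screen) or 0.0001% Triton X-100 was preincubated with compounds for 15 min at room temperature. Nitrocefin was then added from an 800 uM solution, and hydrolysis was followed at 480 nm.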
SARS PLpro yeast – inhibitors of SARS-CoV papain-like protease in yeast; S. cerevisiae expressing SARS-CoV PLpro, growth rescue; Potency, µM (series often up to 32.9 µM), inactives show at the top dose activity, positive = growth rescue, most hits filed as activators; 330,000 tested, 0.19% active; AID 485353; calls by dose curve; further: 0% is about no effect; nearly all actives have a fitted effect of over 55% in size
AmpC detergent – AmpC beta-lactamase inhibition with detergent present. P00811. AmpC hydrolysis of nitrocefin, absorbance 480 nm, 0.01% Triton. Potency, µM (doses to about 114 µM), for the others: at the top dose activity change, negative = inhibition, most hits filed as inhibitors. 370,000 tested, 0.041% active;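 further: 0% = no-compound wells and -100% = no-enzyme wells; nearly all actives have a fitted effect of over 25% in size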
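AmpC (5.3 nM in the dispensed reagent) in 20 mM phosphate pH 7.0 with 0.01% (detergent screen) or 0.0001% Triton X-100 was preincubated with compounds for 15 min at room temperature. Nitrocefin was then added from an 800 uM solution, and hydrolysis was followed at 480 nm.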
NS1 inh – inhibitors of influenza NS1 protein function. Potency, µM (highest dose often 46.1 µM), for the others: top-dose activity, positive = more growth. 270,000 tested, 0.4% active. AID 2326; calls by dose curve; further: actives are rising curves; nearly all actives have a fitted effect of over 50% in size
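S. cerevisiae expressing influenza A NS1, grown in glucose, washed, then diluted 1:100 into pH 6.0 -URA galactose medium with 23 nl compound. Growth recovery read as OD600; NS1-free strain serves as control.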
* = called active by the depositor; ? = inconclusive; . = no result given; [ ] = remark or other dose. Unless noted, the call rests on the fitted dose curve; in most records, active means well fitted curve in the direction sought with a large enough effect; inconclusive means small, poorly fitted or top-dose-only effect, or another doubt; inactive means no such curve, though single readings can be large; an effect the other way counts as inactive or inconclusive. Potency means the concentration at half of the fitted maximal effect.

SMILES | FBPA Giardia inh | AmpC no deterg | SARS PLpro yeast | AmpC detergent | NS1 inh
CCOC(=O)c1c(NC(=O)C(C)OC(=O)c2ccc(NC(=O)CC#N)cc2)sc2c1CCCC2 (stereo not given) | . | 28.2µM* | -6.7% | -13.4% | .
COc1ccc(OC)c(N2C(=O)/C(=C/c3ccco3)C(=O)NC2=S)c1 | ? | 17.8µM* | 0.0% | 50.1µM* | 10.5%
CC12CN3CC(C)(CN(C1)C3c1ccc3ccccc3c1O)C2=O (stereo not given) | 12.6µM* | 8.9% | -6.5% | ? | 3.3%
COc1ccccc1C(=O)N1CCN(Cc2c[nH]c3ccccc23)CC1 | ? | -14.8% | -0.1% | -14.9% | -1.8%
COc1cc(C(=O)OCC(=O)NC2CCCCCC2)ccc1OCC(C)C | . | -13.6% | -1.4% | -24.3% | .
Nc1cc(-c2ccc(Cl)cc2)nn1S(=O)(=O)c1cccc2nsnc12 | -3.6% | 22.4µM* | 1.1% | -14.8% | 18.1%
Cc1cc(O)c(C(C)C)cc1NC(=O)Nc1cccc2ccccc12 | -2.5% | ? | -1.2% | -2.9% | 12.5%
CC1(C)NC(=O)N(CCOc2ccc3c(c2)CCC3)C1=O | 1.3% | -5.5% | -2.2% | ? | -1.2%
CCCCN(C)C(=O)C1CCN(Cc2ccc(OCc3ccccc3)cc2)CC1 | -13.9% | 123.8% | -6.5% | -0.7% | -25.6%
CCOc1cc(/C=N/NC(=O)c2ccc(-c3csc(Nc4ccc(C)cc4)n3)cc2)ccc1OCC(=O)O | -26.6% | 1.41µM* | 2.3% | -2.0% | .
CC(=O)n1cc(/C=N/NC(=O)c2cccc(O)c2)c2ccccc21 | 7.1% | 11.2µM* | 1.4% | -8.7% | 2.2%
CCC(COC)NC(=O)c1ccc(OC)c(OC2CCN(C(C)=O)CC2)c1 (stereo not given) | 10.3% | -18.2% | ? | -3.4% | -3.8%
Cc1c(C(=O)NC(=S)Nc2ccc(NC(=O)c3cccs3)cc2)oc2ccccc12 | -16.0% | 17.8µM* | -37.5% | ? | -31.0%
CC1=[N+](C)c2c(ccc3cccnc23)C1(C)C | 1.99µM* | -7.2% | -4.0% | 1.8% | -3.4%
COc1ccc(OC)c(NC(=O)c2nnn(Cc3ccc(Br)cc3F)c2N)c1 | -10.3% | 0.794µM* | 2.9% | ? | -23.2%
Cc1cccc(NC(=S)NCCc2ccccc2)n1 | ? | -8.5%[2.29 µM] | 0.5% | 0.6% | -5.2%
COCc1cc(O)c(O)c(O)c1-c1c(COC)cc(O)c(O)c1O | 3.97µM* | . | . | . | .
COc1ccc(S(=O)(=O)N2CCCC2CNC(=O)C(=O)NCc2ccccc2Cl)cc1 (stereo not given) | . | 28.2µM* | 2.1% | -18.2% | .
Cc1nnc(NC(=O)CCCCCN2C(=O)C3C4C=CC(C4)C3C2=O)s1 (stereo not given) | 6.9% | 6.31µM* | -0.8% | ? | -1.1%
Cc1c(N)cc(N)cc1C(=O)O | 4.46µM* | -15.8% | -2.1% | 4.1% | -61.8%
NNC(=O)c1nc[nH]c1C(=O)Nc1ccccn1 | -0.2% | -30.2% | 14.1µM* | -1.2% | 6.6%
Cc1ccc(NC(=O)CN2Cc3ccccc3C2=O)c(C)c1 | . | . | . | 3.8% | .
CCOc1ccc(C2c3c(-c4ccccc4O)n[nH]c3C(=O)N2Cc2ccncc2)cc1 (stereo not given) | . | . | . | 19.1% | .
O=c1cc(-c2ccc(C3CCCCC3)cc2)[nH][nH]1 | 6.1% | 14.1µM* | 1.4% | -5.9% | .
NS(=O)(=O)c1ccc(N=Nc2c(O)c(C(=O)O)cc3ccccc23)cc1 | ? | 22.4µM* | 1.4% | -10.4% | -2.9%
SMILES | FBPA Giardia inh | AmpC no deterg | SARS PLpro yeast | AmpC detergent | NS1 inh
Cc1cccc(NC(=O)c2cc(NC(=O)c3ccco3)ccc2N2CCCCC2)c1 | 5.2% | -29.2% | -2.7% | -9.3% | 2.4%
Cc1cc(C)n2nc(SCC(=O)Nc3cc(Cl)ccc3C)nc2n1 | . | . | . | -1.9% | .
CCN1CCN(C(c2cccs2)C(C)NC(=O)c2ccco2)CC1 (stereo not given) | 0.9% | -34.1% | -10.3% | 1.2% | -4.5%
O=C(NN=C1CCCC1)c1cc(Br)ccc1O | -14.9% | 7.94µM* | -2.9% | ? | -26.3%
CCc1oc(C(=O)O)cc1COC | -1.8% | -20.5% | 6.2% | ? | -3.5%
CC(=O)N1CCN(C2=Nc3cccc4cccc2c34)CC1 | 3.97µM* | -8.4% | 0.5% | -9.2% | -3.1%
O=C(NCCc1nc2ccccc2[nH]1)/C(=C/c1ccc2c(c1)OCO2)NC(=O)c1ccccc1 | 6.1% | 10µM* | 16.1% | -11.6% | -4.7%
CNc1nc(C)cc(C)c1S(=O)(=O)c1ccc(Cl)cc1 | -10.8% | 0.2% | -19.4% | -3.1% | -30.1%
COCCCNC(=O)CC1C[C@H](C(=O)N2CCOCC2)[C@@]2(C)c3[nH]c4ccc(OC)cc4c3CCN2C1=O (stereo not given in full) | . | -4.6% | -10.1% | . | .
Cc1nc(CS(=O)(=O)c2ccc(Cl)cc2)cc(Sc2ccc(Cl)cc2)n1 | -2.3% | 3.98µM* | -9.8% | 9.7% | 2.9%
Cc1nc(NS(=O)(=O)c2ccccc2)sc1NC(=O)Nc1ccccc1 | 3.1% | -40.3% | 0.3% | 2.2% | 7.8%
O=C(O)Cc1ccc(N=Nc2c(O)c(C(=O)O)cc3ccccc23)cc1 | -16.5% | -39.3% | -1.4% | -14.5% | 15.8%
CCCN(Cc1ccccc1)C(=S)Nc1ccc(OC(F)F)cc1 | -0.3% | -22.4% | ? | -9.3% | 4.2%
CCOC(=O)N1CCN(S(=O)(=O)c2ccc(OCC)c3ccccc23)CC1 | 24.7% | 128.6% | -18.2% | 10.3% | -69.6%
COc1ccc(OCCNc2c([N+](=O)[O-])c(=O)oc3ccccc23)cc1 | 2.8% | 28.2µM* | -0.6% | ? | .
Cc1ccc(C(=O)O/N=C(\N)Cc2cccc3ccccc23)cc1 | . | -27.2% | -10.1% | 3.2% | -40.3%
O=C(O)c1c2c(nc3ccc(S(=O)(=O)N4CCC(C(=O)NC5CCCC5)CC4)cc13)CCCCC2 | 17.5% | 25.1µM* | 16.7% | -13.9% | -0.3%
CCOC(=O)COc1ccc(C(=O)c2ccccc2)c(O)c1 | -0.1% | -8.0% | -5.1% | -9.3% | 4.7%
COc1ccc(Cn2ccnc2SCC(=O)Nc2ccccc2F)cc1 | . | -31.6% | -5.2% | -0.7% | -1.8%
COc1ccc(/C=N/OCC(=O)N=Nc2c(O)[nH]c3ccc(Br)cc23)cc1OC | -2.9% | 3.16µM* | 4.2% | 0.1% | 19.6%
CC1=NN(c2ccccc2)C(=O)C1c1ccccc1 (stereo not given) | -12.1% | -9.6% | 14.1µM* | -13.1% | 5.4%
CCCCCCCCCCCNC(=O)c1ccoc1C | -3.4% | -24.8% | -61.2% | ? | -12.3%
CCOC(=O)C1CCN(C(c2cccs2)c2sc3nc(C)nn3c2O)CC1 (stereo not given) | 0.2% | 21.7% | -2.4% | ? | -76.5%
Cc1cccc(NC(=O)CN2C(=O)N/C(=C\c3cccn3-c3cccc(C(=O)O)c3)C2=O)c1 | 5.8% | -13.6% | -0.3% | -4.6% | .
CCOC(=O)C1CCN(C(c2cccc(OC)c2)c2sc3nc(C)nn3c2O)CC1 (stereo not given) | -5.4% | 10µM* | -2.3% | ? | -19.5%
COc1ccc(NC(=O)c2oc3ccc(S(=O)(=O)N4CCC5(CC4)OCCO5)cc3c2C)cc1 | -2.0% | 100.9% | -1.9% | -2.7% | 11.2µM*
Clc1c(Cl)c(Cl)c2n[nH]nc2c1Cl | 27.3% | -34.2% | -6.7% | -7.2% | -71.5%
O=[N+]([O-])c1ccc(N2CCNCC2)cc1Sc1nc2ccccc2[nH]1 | 1.8% | -9.7% | 12.8% | -14.8% | -2.7%
